Here are results for 40 compounds from PubChem BioAssay (Tox21).

Structures are written as SMILES. Results filed as inconclusive are left out. A call without a number means that no potency is given here. A number with no mark means an inactive call. Activity calls are given as the source filed them. Calls follow the shape of the dose curve; as a rule, active = well fitted inhibition curve with a large enough effect in the repeat runs; inconclusive = weak or mixed curves; inactive = flat fitted curve, though single readings scatter.

The nature of the test: qHTS assay to identify small molecule HDAC inhibitors (AID 1259364). Also: top concentration of the series differs between compounds; nearly all actives have a fitted effect of over 45% in size. The note with it: HCT-116 HDAC-Glo I/II luminescence, 2 h; series mostly up to 92.4 µM; activity change, negative = inhibition: at the top concentration. An excerpt:
U.S. Tox21 Program National Center for Advancing Translational Sciences [NCATS] NIH Chemical Genomics Center [NCGC] U.S. Environmental Protection Agency [EPA] National Institutes of Environmental Health Sciences [NIEHS] National Toxicology Program [NTP] U.S. Food and Drug Administration [FDA] Tox21 Assay Overview: Histone deacetylases (HDACs) are a group of epigenetic enzymes that regulate gene expression by histone deacetylation. HDACs are capable of introducing epigenetic modifications and such aberrations contribute to the onset and progression of several human diseases, thus making HDACs a popular therapeutic target. For identifying endogenous class I/II HDAC inhibitors a homogenous, luminogenic HDAC I/II cell based assay was used to measure the relative activity of class I and II HDACs from cells. Wild type HCT-116 cells were used to screen Tox21 libraries for identifying class I/II HDAC inhibitors.
Tox21 Assay Protocol Summary: HCT-116 cells were dispensed at 1,500 per well in 5uL of culture medium into white solid bottom 1536-well plates (Greiner Bio-One, Monroe, NC) using a Multidrop Combi (Thermo Scientific, Waltham, MA) dispenser. The assay plates were incubated at 37 C and 5% CO2 for an overnight, and then 23nL of compounds dissolved in DMSO and positive control were transferred using a Pintool station (Wako, San Diego, CA). The assay plates were incubated at 37C and 5% CO2 for 2hr. After compound treatment, 4uL of HDAC-Glo reagent (Promega Corporation, Madison, WI) was added to each well of the assay plates using Flying Reagent Dispenser (FRD, Aurora Discovery, San Diego, CA) and incubated the assay plates at room temperature for 30min. The luminescence signal was quantified using a ViewLux plate reader (Perkin Elmer, Shelton, CT).
For `Cc1ccc(S(=O)(=O)N=C=O)cc1`, the Potency result is “inactive”. The same measure, in the same setting: in the case of `COc1ccccc1OCC(O)CO` (stereo not given) it was “inactive”; in that of `Clc1ccccn1`, “inactive”; in that of `CCCCCCCCCCCCCCCC(=O)OC(C)C`, “inactive”. Same read-out and setting: in the case of `CCCCCCCO` it was “inactive”. On to `C=CCc1ccc(OC)c(OC)c1`, for which the Potency result was “inactive”. On to `CNC(=O)Oc1ccc2c(c1)[C@]1(C)CCN(C)[C@@H]1N2C`, for which the Potency result is “inactive”. Still for that read-out and setting: in the case of `Cc1ccc([N+](=O)[O-])cc1S(=O)(=O)O` it was “inactive”. On the same count and under the same terms, next, `C=CC[N+](C)(C)CC=C`: “inactive”; `O=C(O)c1ccc(S(=O)(=O)N(Cl)Cl)cc1`: “inactive”. Still for that read-out and setting: in the case of `CCCCCCCCCCCC(=O)OC` it was “inactive”; in that of `CCCCCCC=O`, “inactive”. For `CN(C)c1ccc(O)c2c1C[C@H]1C[C@H]3[C@H](N(C)C)C(=O)C(C(N)=O)=C(O)[C@@]3(O)C(=O)C1=C2O`, the Potency result was “inactive”.

Regarding `CSc1ccc(Cl)cc1`, the Potency result was “inactive”. Consider `COc1ccc(N)c(C)c1`, for which the Potency entry is “inactive”. The same measure, in the same setting: next, `COCCCN`: “inactive”; `COC(=O)CCCC(=O)OC`: “inactive”; `CC(=O)OCc1ccco1`: “inactive”. On the same count and under the same terms, in the case of `O=C(O)CCCCCCCCC(=O)O` it was “inactive”. On the same count and under the same terms, next, `CC(C)(C)c1cc(Cc2cc(C(C)(C)C)c(O)c(C(C)(C)C)c2)cc(C(C)(C)C)c1O`: “inactive”; `CC(C)(C#N)c1cc(Cn2cncn2)cc(C(C)(C)C#N)c1`: “inactive”.

In the case of `CCNC(=S)NCC`, the Potency entry is “inactive”. Still for that read-out and setting: next, `OC1C(O)C(O)C(O)C(O)C1O` (stereo not given): “inactive”; `CCCOC(=O)c1ccccc1`: “inactive”; `CCCCCCO`: “inactive”. Consider `C=CC(C)CCCC(C)(C)O` (stereo not given), for which the Potency result was “inactive”. Consider `O=S(=O)(O)c1ccc(N=Nc2c(O)ccc3cc(S(=O)(=O)O)ccc23)cc1`, for which the Potency result was “inactive”. The same measure, in the same setting: in the case of `O=c1[nH]cnc2[nH]ncc12` it was “inactive”; in that of `C=CC(=O)OCCC(=O)O`, “inactive”. Still for that read-out and setting: in the case of `CC(C)CC(C)O` (stereo not given) it was “inactive”; in that of `CC1(C)S[C@@H]2[C@H](NC(=O)COc3ccccc3)C(=O)N2[C@H]1C(=O)O`, “inactive”; in that of `C=C(C)CNCC`, “inactive”. On the same count and under the same terms, in the case of `c1ccc(Oc2ccccc2)cc1` it was “inactive”. Take `CC(=O)OC1CC(C)OC(C)O1` (stereo not given): the Potency result is “inactive”. On to `O=C1C(c2[nH]c3ccccc3c2O)=Nc2ccccc21`, for which the “activity change, negative = inhibition” value is -3.87%. `COc1ccc(CCC(C)=O)cc1`: the Potency entry was “inactive”. Still for that read-out and setting: in the case of `CC(O)CC(C)(C)O` (stereo not given) it was “inactive”. In the case of `CCCCCCCC=O`, the Potency entry is “inactive”. Consider `CC(C)OC(=O)COc1ccc(Cl)cc1Cl`, for which the Potency result was “inactive”. Still for that read-out and setting: in the case of `O=C(OCC1CCC2OC2C1)C1CCC2OC2C1` (stereo not given) it was “inactive”.
